According to PubChem BioAssay AID1159580 (chemical genetic matrix, 2015):
The campaign covered roughly 5,500 compounds. About 2,000 (36%) were called active. Another 18% or so got no clear call; they are omitted. The list shows a part of the results. Values without a mark were called inactive. Cut-off read from the data, not from the text of the source: active = normalized growth mostly below about 0.91 (no sharp cut-off); inconclusive = no clear call, values can overlap the other calls; inactive = mostly above about 0.92.

Assay: chemical genetic growth profiling, strain panel (AID 1159580);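 note: tested at 20 µM; growth read once vehicle control cultures reached saturation at 30 °C; 1 = growth at the plate median or of vehicle wells; lower values mean less growth of the strain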
Conditions: growth OD
[1] = S. cerevisiae deletion strains, locus YDL101C, strain DUN1, stronger effect = lower value
[2] = S. cerevisiae deletion strains, locus YHR030C, strain SLT2, stronger effect = lower value
[3] = S. cerevisiae deletion strains, locus YAR019C, strain CDC15, stronger effect = lower value
[4] = S. cerevisiae deletion strains, locus YBL105C, strain PKC1, stronger effect = lower value
[5] = S. cerevisiae deletion strains, locus YBR135W, strain CKS1, stronger effect = lower value
[6] = S. cerevisiae deletion strains, locus YBR136W, strain MEC1, stronger effect = lower value
[7] = S. cerevisiae deletion strains, locus YBR160W, strain CDC28, stronger effect = lower value
[8] = S. cerevisiae deletion strains, locus YDL017W, strain CDC7, stronger effect = lower value
[9] = S. cerevisiae deletion strains, locus YDL028C, strain MPS1, stronger effect = lower value
[10] = S. cerevisiae deletion strains, locus YDL108W, strain KIN28, stronger effect = lower value
[11] = S. cerevisiae deletion strains, locus YDL132W, strain cdc53, stronger effect = lower value
[12] = S. cerevisiae deletion strains, locus YDL214C, strain PRR2, stronger effect = lower value
[13] = S. cerevisiae deletion strains, locus YDR052C, strain DBF4, stronger effect = lower value
[14] = S. cerevisiae deletion strains, locus YDR054C, strain cdc34, stronger effect = lower value
[15] = S. cerevisiae deletion strains, locus YDR226W, strain ADK1, stronger effect = lower value
[16] = S. cerevisiae deletion strains, locus YDR477W, strain SNF1, stronger effect = lower value
[17] = S. cerevisiae deletion strains, locus YER123W, strain YCK3, stronger effect = lower value
[18] = S. cerevisiae deletion strains, locus YER133W, strain GLC7, stronger effect = lower value
[19] = S. cerevisiae deletion strains, locus YFL009W, strain cdc4, stronger effect = lower value
[20] = S. cerevisiae deletion strains, locus YFL029C, strain CAK1, stronger effect = lower value
[21] = S. cerevisiae deletion strains, locus YFR003C, strain YPI1, stronger effect = lower value
[22] = S. cerevisiae deletion strains, locus YFR019W, strain FAB1, stronger effect = lower value
[23] = S. cerevisiae deletion strains, locus YFR028C, strain CDC14, stronger effect = lower value
[24] = S. cerevisiae deletion strains, locus YGR040W, strain KSS1, stronger effect = lower value
[25] = S. cerevisiae deletion strains, locus YGR052W, strain FMP48, stronger effect = lower value
[26] = S. cerevisiae deletion strains, locus YGR092W, strain DBF2, stronger effect = lower value
[27] = S. cerevisiae deletion strains, locus YHR079C, strain IRE1, stronger effect = lower value
[28] = S. cerevisiae deletion strains, locus YHR082C, strain KSP1, stronger effect = lower value
[29] = S. cerevisiae deletion strains, locus YHR205W, strain SCH9, stronger effect = lower value
[30] = S. cerevisiae deletion strains, locus YIL147C, strain SLN1, stronger effect = lower value
[31] = S. cerevisiae deletion strains, locus YJL095W, strain BCK1, stronger effect = lower value
[32] = S. cerevisiae deletion strains, locus YJL128C, strain PBS2, stronger effect = lower value
[33] = S. cerevisiae deletion strains, locus YJL157C, strain FAR1, stronger effect = lower value
[34] = S. cerevisiae deletion strains, locus YJR016C, strain ILV3, stronger effect = lower value
[35] = S. cerevisiae deletion strains, locus YJR066W, strain TOR1 (second series), stronger effect = lower value
[36] = S. cerevisiae deletion strains, locus YJR066W, strain TOR1, stronger effect = lower value
[37] = S. cerevisiae deletion strains, locus YKL048C, strain ELM1, stronger effect = lower value
[38] = S. cerevisiae deletion strains, locus YKL067W, strain YNK1, stronger effect = lower value
[39] = S. cerevisiae deletion strains, locus YKL101W, strain HSL1, stronger effect = lower value
[40] = S. cerevisiae deletion strains, locus YKL193C, strain SDS22, stronger effect = lower value
[41] = S. cerevisiae deletion strains, locus YKL203C, strain TOR2, stronger effect = lower value
[42] = S. cerevisiae deletion strains, locus YLR113W, strain HOG1, stronger effect = lower value
[43] = S. cerevisiae deletion strains, locus YLR133W, strain CKI1, stronger effect = lower value
[44] = S. cerevisiae deletion strains, locus YLR403W, strain SFP1, stronger effect = lower value
[45] = S. cerevisiae deletion strains, locus YML070W, strain DAK1, stronger effect = lower value
[46] = S. cerevisiae deletion strains, locus YMR001C, strain CDC5, stronger effect = lower value
[47] = S. cerevisiae deletion strains, locus YMR205C, strain PFK2 (second series), stronger effect = lower value
[48] = S. cerevisiae deletion strains, locus YMR277W, strain FCP1, stronger effect = lower value
[49] = S. cerevisiae deletion strains, locus YNL006W, strain LST8, stronger effect = lower value
[50] = S. cerevisiae deletion strains, locus YNL020C, strain ARK1, stronger effect = lower value
[51] = S. cerevisiae deletion strains, locus YNL161W, strain CBK1, stronger effect = lower value
[52] = S. cerevisiae deletion strains, locus YNL183C, strain NPR1, stronger effect = lower value
[53] = S. cerevisiae deletion strains, locus YNL207W, strain RIO2, stronger effect = lower value
[54] = S. cerevisiae deletion strains, locus YNL222W, strain SSU72, stronger effect = lower value
[55] = S. cerevisiae deletion strains, locus YNL307C, strain MCK1 (second series), stronger effect = lower value
[56] = S. cerevisiae deletion strains, locus YOL078W, strain AVO1, stronger effect = lower value
[57] = S. cerevisiae deletion strains, locus YOL136C, strain PFK27, stronger effect = lower value
[58] = S. cerevisiae deletion strains, locus YOR061W, strain CKA2, stronger effect = lower value
[59] = S. cerevisiae deletion strains, locus YOR119C, strain RIO1, stronger effect = lower value
[60] = S. cerevisiae deletion strains, locus YOR231W, strain MKK1, stronger effect = lower value
[61] = S. cerevisiae deletion strains, locus YOR329C, strain SCD5, stronger effect = lower value
[62] = S. cerevisiae deletion strains, locus YPL031C, strain PHO85, stronger effect = lower value
[63] = S. cerevisiae deletion strains, locus YPL153C, strain RAD53, stronger effect = lower value
[64] = S. cerevisiae deletion strains, locus YPL204W, strain HRR25, stronger effect = lower value
[65] = S. cerevisiae deletion strains, locus YPL209C, strain IPL1, stronger effect = lower value
[66] = S. cerevisiae deletion strains, locus YPL256C, strain CLN2, stronger effect = lower value
[67] = S. cerevisiae deletion strains, locus YPR025C, strain CCL1, stronger effect = lower value
[68] = S. cerevisiae deletion strains, locus YPR106W, strain ISR1, stronger effect = lower value
[69] = S. cerevisiae deletion strains, locus YPR111W, strain DBF20, stronger effect = lower value
[70] = S. cerevisiae deletion strains, strain NNK1, stronger effect = lower value
[71] = S. cerevisiae deletion strains, strain TSCII, stronger effect = lower value

CC12NC(=O)NC1(C)NC(=O)N2 (stereo not drawn)
normalized growth (S. cerevisiae deletion strains, locus YAL013W, strain DEP1, stronger effect = lower value): 1.04
normalized growth (S. cerevisiae deletion strains, locus YBR229C, strain ROT2, stronger effect = lower value): 1.01
normalized growth (S. cerevisiae deletion strains, locus YCL061C, strain MRC1, stronger effect = lower value): 1
normalized growth [1]: 1.01
normalized growth (S. cerevisiae deletion strains, locus YDL134C, strain PPH21, stronger effect = lower value): 1.02
normalized growth (S. cerevisiae deletion strains, locus YDR150W, strain NUM1, stronger effect = lower value): 0.997
normalized growth (S. cerevisiae deletion strains, locus YEL061C, strain CIN8, stronger effect = lower value): 1.03
normalized growth (S. cerevisiae deletion strains, locus YGR078C, strain PAC10, stronger effect = lower value): 1.02
normalized growth (S. cerevisiae deletion strains, locus YGR229C, strain SMI1, stronger effect = lower value): 1.01
normalized growth [2]: 1.07
normalized growth (S. cerevisiae deletion strains, locus YHR087W, strain rtc3, stronger effect = lower value): 1.01
normalized growth (S. cerevisiae deletion strains, locus YJR043C, strain POL32, stronger effect = lower value): 1.01
normalized growth (S. cerevisiae deletion strains, locus YJR075W, strain HOC1, stronger effect = lower value): 1.02
normalized growth (S. cerevisiae deletion strains, locus YKL190W, strain CNB1, stronger effect = lower value): 1.03
normalized growth (S. cerevisiae deletion strains, locus YLR039C, strain RIC1, stronger effect = lower value): 1.06
normalized growth (S. cerevisiae deletion strains, locus YLR058C, strain SHM2 (second series), stronger effect = lower value): 1.02
normalized growth (S. cerevisiae deletion strains, locus YLR085C, strain ARP6, stronger effect = lower value): 1.05
normalized growth (S. cerevisiae deletion strains, locus YLR262C, strain YPT6, stronger effect = lower value): 1.04
normalized growth (S. cerevisiae deletion strains, locus YML094W, strain GIM5, stronger effect = lower value): 1.04
normalized growth (S. cerevisiae deletion strains, locus YMR219W, strain ESC1, stronger effect = lower value): 1.01
normalized growth (S. cerevisiae deletion strains, locus YMR263W, strain SAP30, stronger effect = lower value): 1.01
normalized growth (S. cerevisiae deletion strains, locus YMR307W, strain GAS1, stronger effect = lower value): 1.11
normalized growth (S. cerevisiae deletion strains, locus YNL153C, strain GIM3, stronger effect = lower value): 1
normalized growth (S. cerevisiae deletion strains, locus YNL298W, strain CLA4 (second series), stronger effect = lower value): 1.05
normalized growth (S. cerevisiae deletion strains, locus YNL322C, strain KRE1, stronger effect = lower value): 1.01
normalized growth (S. cerevisiae deletion strains, locus YNR030W, strain Alg12, stronger effect = lower value): 1.02
normalized growth (S. cerevisiae deletion strains, locus YOL006C, strain TOP1, stronger effect = lower value): 1.09
normalized growth (S. cerevisiae deletion strains, locus YPL055C, strain LGE1, stronger effect = lower value): 1.04
normalized growth (S. cerevisiae deletion strains, locus YPL241C, strain CIN2, stronger effect = lower value): 1.05
normalized growth (S. cerevisiae deletion strains, locus YPR135W, strain CTF4, stronger effect = lower value): 1.02
normalized growth (S. cerevisiae strains, strain wild type, stronger effect = lower value): 1.01

ClC1=C(C=Nc2ccc(Cl)cc2)CSc2ccc(Cl)cc21
normalized growth [3]: 0.941
normalized growth [4]: 0.926
normalized growth [5]: 0.939
normalized growth [6]: 0.926
normalized growth [7]: 0.937
normalized growth [8]: 0.933
normalized growth [9]: 0.912
normalized growth [1]: 0.945
normalized growth [10]: 0.923
normalized growth [11]: 0.936
normalized growth [12]: 0.896
normalized growth [13]: 0.943
normalized growth [14]: 0.919
normalized growth [15]: 0.914
normalized growth [16]: 0.879
normalized growth [17]: 0.83
normalized growth [18]: 0.891
normalized growth [19]: 0.924
normalized growth [20]: 0.928
normalized growth [21]: 0.94
normalized growth [22]: 0.909
normalized growth [23]: 0.935
normalized growth [24]: 0.866
normalized growth [25]: 0.905
normalized growth [26]: 0.796
normalized growth [2]: 0.74 (active)
normalized growth [27]: 0.862
normalized growth [28]: 0.816
normalized growth [29]: 0.812
normalized growth [30]: 0.926
normalized growth [31]: 0.881
normalized growth [32]: 0.903
normalized growth [33]: 0.886
normalized growth [34]: 0.936
normalized growth [35]: 0.91
normalized growth [36]: 0.815
normalized growth [37]: 0.941
normalized growth [38]: 0.902
normalized growth [39]: 0.893
normalized growth [40]: 0.932
normalized growth [41]: 0.884
normalized growth [42]: 0.808 (active)
normalized growth [43]: 0.869
normalized growth [44]: 0.836
normalized growth [45]: 0.89
normalized growth [46]: 0.927
normalized growth [47]: 0.904
normalized growth [48]: 0.933
normalized growth [49]: 0.928
normalized growth [50]: 0.883
normalized growth [51]: 0.929
normalized growth [52]: 0.841
normalized growth [53]: 0.926
normalized growth [54]: 0.947
normalized growth [55]: 0.861
normalized growth [56]: 0.937
normalized growth [57]: 0.886
normalized growth [58]: 0.843
normalized growth [59]: 0.848
normalized growth [60]: 0.924
normalized growth [61]: 0.93
normalized growth [62]: 0.87
normalized growth [63]: 0.904
normalized growth [64]: 0.893
normalized growth [65]: 0.932
normalized growth [66]: 0.843 (active)
normalized growth [67]: 0.935
normalized growth [68]: 0.922
normalized growth [69]: 0.923
normalized growth [70]: 0.923
normalized growth [71]: 0.93

O=[N+]([O-])c1ccc2oc(C(O)c3cccc(Cl)c3)cc2c1 (stereo not drawn)
normalized growth [3]: 0.947
normalized growth [4]: 0.948
normalized growth [5]: 0.943
normalized growth [6]: 0.957
normalized growth [7]: 0.947
normalized growth [8]: 0.949
normalized growth [9]: 0.954
normalized growth [1]: 0.937
normalized growth [10]: 0.949
normalized growth [11]: 0.936
normalized growth [12]: 0.942
normalized growth [13]: 0.953
normalized growth [14]: 0.951
normalized growth [15]: 0.952
normalized growth [16]: 0.957
normalized growth [17]: 0.94
normalized growth [18]: 0.96
normalized growth [19]: 0.945
normalized growth [20]: 0.946
normalized growth [21]: 0.948
normalized growth [22]: 0.931
normalized growth [23]: 0.949
normalized growth [24]: 0.964
normalized growth [25]: 1.05
normalized growth [26]: 0.907
normalized growth [2]: 1.08
normalized growth [27]: 1.02
normalized growth [28]: 1.06
normalized growth [29]: 0.931
normalized growth [30]: 0.96
normalized growth [31]: 1.04
normalized growth [32]: 0.91
normalized growth [33]: 0.932
normalized growth [34]: 0.954
normalized growth [35]: 0.93
normalized growth [36]: 1.09
normalized growth [37]: 0.93
normalized growth [38]: 0.942
normalized growth [39]: 0.934
normalized growth [40]: 0.946
normalized growth [41]: 1.03
normalized growth [42]: 0.893
normalized growth [43]: 0.935
normalized growth [44]: 0.939
normalized growth [45]: 0.94
normalized growth [46]: 0.945
normalized growth [47]: 0.944
normalized growth [48]: 0.952
normalized growth [49]: 0.954
normalized growth [50]: 0.929
normalized growth [51]: 0.956
normalized growth [52]: 1.04
normalized growth [53]: 0.944
normalized growth [54]: 0.947
normalized growth [55]: 0.925
normalized growth [56]: 0.946
normalized growth [57]: 0.95
normalized growth [58]: 0.922
normalized growth [59]: 0.992
normalized growth [60]: 1.01
normalized growth [61]: 0.948
normalized growth [62]: 0.953
normalized growth [63]: 0.955
normalized growth [64]: 0.954
normalized growth [65]: 0.946
normalized growth [66]: 0.996
normalized growth [67]: 0.953
normalized growth [68]: 0.961
normalized growth [69]: 0.948
normalized growth [70]: 0.934
normalized growth [71]: 0.944
